PubChem BioAssay (EPA / NIEHS)
Results filed as inconclusive are left out. Calls of active or inactive are those of the source. The calls were made as follows, unless noted: active = hit-call score of the fitted dose curve at least 0.9, where 1 is the maximum; inactive = score below 0.9.

Legend:
[1] = target: Glucocorticoid receptor (Homo sapiens) (UniProt P04150); assay: ATG_GR_TRANS: Attagene TRANS-FACTORIAL HepG2 Assay for human Glucocorticoid Receptor (GR) (AID 2282978; active = hit-call score of the fitted dose curve at least 0.9, where 1 is the maximum;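 also: activators score as hits since higher reporter transcript over DMSO is fitted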); details: HepG2 Attagene TRANS GR reporter, mRNA transcription
Method in brief: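 HepG2 cells transiently transfected with GAL4-UAS reporter units and exogenous GR-Gal4 chimera, dosed 24 h. Reporter mRNA by RT-PCR, FAM labeling, HpaI digest and capillary electrophoresis; gain-of-signal fit versus DMSO.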

[2] = ATG_M_06_TRANS: Attagene TRANS-FACTORIAL HepG2 Assay for M06 Transcription Factor (Internal Marker) (AID 2282983; active = hit-call score of the fitted dose curve at least 0.9, where 1 is the maximum); details: HepG2 Attagene TRANS M06 internal marker reporter
Method in brief: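 Multi-reporter-transfected HepG2, 24 h treatment; reporter transcripts quantified via RT-PCR, primer-extension labelling and CE. DMSO-normalized gain-of-signal fit.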

[3] = ATG_M_32_TRANS: Attagene TRANS-FACTORIAL HepG2 Assay for M32 Transcription Factor (Internal Marker) (AID 2282984; active = hit-call score of the fitted dose curve at least 0.9, where 1 is the maximum;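 also: transcript level of a background control reporter unit measured by RT-PCR and capillary electrophoresis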); details: HepG2 Attagene TRANS M32 internal marker reporter
Method in brief: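 Internal-marker readout from a multiplexed transcription reporter panel. HepG2 cells were transfected with GAL4-UAS reporter units, treated 24 hours, and reporter transcript levels determined by fluorescence after RT-PCR and capillary separation.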

[4] = target: Nuclear receptor subfamily 4 group A member 2 (Homo sapiens) (UniProt P43354); assay: ATG_NURR1_TRANS: Attagene TRANS-FACTORIAL HepG2 Assay for human Nuclear Receptor Related Protein 1 (NURR1) (AID 2282985; active = hit-call score of the fitted dose curve at least 0.9, where 1 is the maximum); details: HepG2 Attagene TRANS reporter, mRNA readout
Method in brief: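 Endpoint: reporter mRNA increase relative to DMSO. HepG2 cells transfected with reporter units, treated 24 h; RNA processed by RT-PCR, labelling, HpaI digestion and capillary electrophoresis.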

[5] = target: Nuclear respiratory factor 1 (Homo sapiens) (UniProt Q16656); assay: ATG_NRF1_CIS: Attagene CIS-FACTORIAL HepG2 Assay for human Nuclear Respiratory Factor 1 (NRF1) Orphan Gene (AID 2282987); details: HepG2 NRF1 cis-element reporter, Attagene multiplex; actives raise or lower the signal
Method in brief: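 HepG2 cells transiently transfected with multiple cis-regulated reporter units, exposed 24 h. Reporter mRNAs measured by RT-PCR, fluorescent labelling, HpaI digestion and capillary electrophoresis; bidirectional fitting against DMSO.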

[6] = ATG_NFI_CIS: Attagene CIS-FACTORIAL HepG2 Assay for human Nuclear Factor I (NFI) (AID 2282989); details: HepG2 cis-regulatory reporter, NFI response element transcription; actives raise or lower the signal
Method in brief: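 Reporter transcription driven by endogenous transcription factors in HepG2 cells; 24 h treatment. Quantitation by labelled RT-PCR fragments on capillary electrophoresis, gain- or loss-of-signal relative to DMSO.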

[7] = target: Myc proto-oncogene protein (Homo sapiens) (UniProt P01106); assay: ATG_Myc_CIS: Attagene CIS-FACTORIAL HepG2 Assay for human Myelocytomatosis (Myc) Proto-Oncogene Transcription Factor (AID 2282990); details: HepG2, Attagene cis-reporter transcription factor activity; actives raise or lower the signal
Method in brief: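 Transiently transfected HepG2 cells bearing cis-promoter reporter units for endogenous transcription factors; 24 h exposure. Reporter mRNA measured by RT-PCR, 6-FAM primer extension, HpaI cut and capillary electrophoresis; bidirectional fit relative to DMSO.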

[8] = ATG_NF_kB_CIS: Attagene CIS-FACTORIAL HepG2 Assay for human Nuclear Factor Kappa B (NF-kB) (AID 2282991); details: HepG2 Attagene cis-factorial NF-kB reporter mRNA; actives raise or lower the signal
Method in brief: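 HepG2 cells transfected with cis-promoter-driven reporter units, so endogenous transcription factor activity is measured. Reporter mRNA quantified 24 h after dosing by RT-PCR and capillary electrophoresis, with bidirectional fitting against DMSO.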

[9] = ATG_NRF2_ARE_CIS: Attagene CIS-FACTORIAL HepG2 Assay for human Nuclear Factor Erythroid 2 Related Factor 2 (NFR2) response to Antioxidant Response Elements (ARE) (AID 2282992); details: HepG2 Attagene ARE/NRF2 reporter, transcription factor activity; actives raise or lower the signal;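 as to AC50: reporter mRNA level measured by RT-PCR and capillary electrophoresis fluorescence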
Method in brief: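 Readout: reporter mRNA quantified by RT-PCR plus FAM-labelled primer extension, HpaI digestion and capillary electrophoresis, 24 h after dosing transfected HepG2 cells. Gain or loss of signal is fitted bidirectionally against DMSO baseline.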

[10] = ATG_Oct_MLP_CIS: Attagene CIS-FACTORIAL HepG2 Assay for human Octamer-Binding Transcription Factor (Oct) (AID 2282993); details: HepG2 Attagene cis-factorial Oct reporter, mRNA; actives raise or lower the signal
Method in brief: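 Transfected HepG2 cells, 24 h treatment. Reporter mRNA quantified by RT-PCR–capillary electrophoresis; bidirectional fitting against DMSO.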

[11] = target: Cellular tumor antigen p53 (Homo sapiens) (UniProt P04637); assay: ATG_p53_CIS: Attagene CIS-FACTORIAL HepG2 Assay for human p53 Transcription Factor (AID 2282994); details: HepG2 p53 cis-element reporter, Attagene mRNA; actives raise or lower the signal
Method in brief: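 Read-out: reporter mRNA by RT-PCR plus capillary electrophoresis with fluorescence detection. Human HepG2 liver cells carried transfected multi-reporter cis-element constructs, dosed 24 h. Gain or loss of signal fitted bidirectionally against DMSO control.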

[12] = target: Oxysterols receptor LXR-beta (Homo sapiens) (UniProt P55055); assay: ATG_LXRb_TRANS: Attagene TRANS-FACTORIAL HepG2 Assay for human Liver X Receptor beta (LXRb) (AID 2282981; active = hit-call score of the fitted dose curve at least 0.9, where 1 is the maximum); details: HepG2 Attagene TRANS GAL4-LXRb reporter, mRNA
Method in brief: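 Multiplexed reporter assay, HepG2, 24 h dosing. Fluorescence of labelled RT-PCR products after capillary electrophoresis gives transcript level; positive fitting direction relative to DMSO.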

[13] = target: Hepatocyte nuclear factor 4-alpha (Homo sapiens) (UniProt P41235); assay: ATG_HNF4a_TRANS: Attagene TRANS-FACTORIAL HepG2 Assay for human Hepatocyte Nuclear Factor 4 alpha (HNF4a) (AID 2282982; active = hit-call score of the fitted dose curve at least 0.9, where 1 is the maximum); details: HepG2 HNF4a transactivation reporter, mRNA readout
Method in brief: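 Endpoint reflects transcriptional activation of a GAL4-UAS reporter by an HNF4a-GAL4 chimera in transfected HepG2 cells, 24 h post-dosing. Fluorescence from RT-PCR products separated by capillary electrophoresis; DMSO baseline.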

[14] = target: Transcriptional activator Myb (Homo sapiens) (UniProt P10242); assay: ATG_Myb_CIS: Attagene CIS-FACTORIAL HepG2 Assay for human Myeloblastosis (Myb) Proto-Oncogene Transcription Factor (AID 2282986); details: HepG2 Attagene CIS-FACTORIAL Myb reporter transcription; actives raise or lower the signal
Method in brief: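 Transiently transfected HepG2 cells carrying a multiplexed cis-promoter reporter set report endogenous Myb activity after 24 h compound exposure. Reporter mRNA is read by RT-PCR with capillary electrophoresis of fluorescent products, fitted bidirectionally against DMSO.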

[15] = target: Bile acid receptor (Homo sapiens) (UniProt Q96RI1); assay: ATG_FXR_TRANS: Attagene TRANS-FACTORIAL HepG2 Assay for Farnesoid X Receptor (FXR) (AID 2282979; active = hit-call score of the fitted dose curve at least 0.9, where 1 is the maximum;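 also: hits raise reporter mRNA above DMSO so AC50 marks FXR activation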); details: HepG2 Attagene TRANS FXR-GAL4 reporter transcription
Method in brief: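 After 24 h chemical treatment of transfected HepG2 cells, GAL4-UAS reporter transcripts driven by an exogenous FXR-GAL4 fusion were measured by RT-PCR and capillary electrophoresis. Increases over DMSO were fitted.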

[16] = target: Oxysterols receptor LXR-alpha (Homo sapiens) (UniProt Q13133); assay: ATG_LXRa_TRANS: Attagene TRANS-FACTORIAL HepG2 Assay for human Liver X Receptor alpha (LXRa) (AID 2282980; active = hit-call score of the fitted dose curve at least 0.9, where 1 is the maximum); details: HepG2 Attagene TRANS reporter, LXRa transactivation
Method in brief: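 In this multiplexed TRANS system, compounds act on HepG2 cells carrying GAL4-UAS reporter units and a receptor-GAL4 fusion for 24 h. Induced reporter RNA is amplified, fluorescently labelled and sized by capillary electrophoresis, with DMSO as baseline.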

Measured: AC50

Chain of Transcriptional activator Myb (Homo sapiens) (P10242 whole entry, looked up): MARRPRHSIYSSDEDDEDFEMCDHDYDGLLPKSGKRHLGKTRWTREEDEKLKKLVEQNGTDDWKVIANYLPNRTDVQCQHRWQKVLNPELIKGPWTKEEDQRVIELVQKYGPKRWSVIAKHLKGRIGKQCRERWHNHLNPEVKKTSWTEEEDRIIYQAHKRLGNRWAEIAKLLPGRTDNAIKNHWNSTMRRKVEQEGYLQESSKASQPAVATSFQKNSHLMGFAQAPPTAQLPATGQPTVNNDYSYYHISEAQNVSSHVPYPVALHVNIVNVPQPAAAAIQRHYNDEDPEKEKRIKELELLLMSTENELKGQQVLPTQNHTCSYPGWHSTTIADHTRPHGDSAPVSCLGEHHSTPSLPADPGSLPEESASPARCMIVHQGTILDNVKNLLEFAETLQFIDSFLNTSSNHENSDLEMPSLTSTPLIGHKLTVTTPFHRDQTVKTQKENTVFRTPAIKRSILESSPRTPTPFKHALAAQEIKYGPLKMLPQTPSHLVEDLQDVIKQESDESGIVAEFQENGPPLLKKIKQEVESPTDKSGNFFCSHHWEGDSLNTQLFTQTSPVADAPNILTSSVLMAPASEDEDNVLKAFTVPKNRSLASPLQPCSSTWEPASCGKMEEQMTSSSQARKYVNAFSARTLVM
Chain of Nuclear respiratory factor 1 (Homo sapiens) (Q16656 whole entry, looked up): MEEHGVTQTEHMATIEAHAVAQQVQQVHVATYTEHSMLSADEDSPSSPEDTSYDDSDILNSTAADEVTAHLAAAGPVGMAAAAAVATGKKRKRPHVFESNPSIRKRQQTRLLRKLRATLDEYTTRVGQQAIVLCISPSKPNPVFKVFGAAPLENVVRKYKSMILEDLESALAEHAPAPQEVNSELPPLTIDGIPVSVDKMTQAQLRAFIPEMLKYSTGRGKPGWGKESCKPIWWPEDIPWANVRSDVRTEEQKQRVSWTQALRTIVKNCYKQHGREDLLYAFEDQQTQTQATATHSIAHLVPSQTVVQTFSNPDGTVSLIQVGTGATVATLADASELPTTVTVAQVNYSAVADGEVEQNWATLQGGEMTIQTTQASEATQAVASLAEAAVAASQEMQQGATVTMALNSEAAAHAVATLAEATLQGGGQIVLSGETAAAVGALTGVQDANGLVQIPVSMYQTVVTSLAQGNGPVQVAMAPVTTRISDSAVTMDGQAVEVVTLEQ
Chain of Hepatocyte nuclear factor 4-alpha (Homo sapiens) (P41235 whole entry, looked up, the tested form may be a part): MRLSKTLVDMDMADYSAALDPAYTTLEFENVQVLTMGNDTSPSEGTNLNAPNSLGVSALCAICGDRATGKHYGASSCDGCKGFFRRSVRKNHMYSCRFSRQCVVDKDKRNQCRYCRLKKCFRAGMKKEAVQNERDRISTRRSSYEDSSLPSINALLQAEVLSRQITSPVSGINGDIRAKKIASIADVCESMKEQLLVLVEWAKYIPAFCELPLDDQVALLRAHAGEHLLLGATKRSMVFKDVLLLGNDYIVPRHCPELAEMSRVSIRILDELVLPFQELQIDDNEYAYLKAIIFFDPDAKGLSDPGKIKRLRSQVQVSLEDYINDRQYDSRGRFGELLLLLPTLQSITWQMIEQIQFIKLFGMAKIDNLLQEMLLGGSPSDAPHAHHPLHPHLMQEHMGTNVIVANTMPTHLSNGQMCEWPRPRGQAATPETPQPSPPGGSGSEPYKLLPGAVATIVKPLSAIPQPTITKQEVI
Chain of Glucocorticoid receptor (Homo sapiens) (P04150 whole entry, looked up, the tested form may be a part): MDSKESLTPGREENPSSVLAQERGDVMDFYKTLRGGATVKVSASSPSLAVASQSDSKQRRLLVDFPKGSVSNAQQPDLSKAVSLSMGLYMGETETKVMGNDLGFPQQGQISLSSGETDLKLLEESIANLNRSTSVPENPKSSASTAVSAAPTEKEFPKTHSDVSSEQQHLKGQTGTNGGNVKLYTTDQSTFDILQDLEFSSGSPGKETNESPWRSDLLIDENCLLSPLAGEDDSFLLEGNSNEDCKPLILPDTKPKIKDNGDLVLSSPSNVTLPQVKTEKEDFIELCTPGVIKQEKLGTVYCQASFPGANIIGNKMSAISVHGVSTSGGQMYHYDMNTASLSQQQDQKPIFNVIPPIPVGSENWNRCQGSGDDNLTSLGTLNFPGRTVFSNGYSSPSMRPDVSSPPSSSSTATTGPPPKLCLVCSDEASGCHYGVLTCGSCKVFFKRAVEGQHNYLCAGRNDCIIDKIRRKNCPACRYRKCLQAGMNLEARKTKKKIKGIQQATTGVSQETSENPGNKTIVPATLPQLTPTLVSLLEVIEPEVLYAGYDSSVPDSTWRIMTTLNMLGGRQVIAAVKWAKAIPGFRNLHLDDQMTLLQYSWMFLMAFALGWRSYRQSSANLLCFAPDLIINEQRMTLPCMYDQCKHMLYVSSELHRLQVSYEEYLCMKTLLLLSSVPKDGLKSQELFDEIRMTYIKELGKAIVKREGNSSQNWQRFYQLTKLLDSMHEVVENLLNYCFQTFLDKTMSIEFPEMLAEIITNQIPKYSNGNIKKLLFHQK
Chain of Oxysterols receptor LXR-beta (Homo sapiens) (P55055 whole entry, looked up, the tested form may be a part): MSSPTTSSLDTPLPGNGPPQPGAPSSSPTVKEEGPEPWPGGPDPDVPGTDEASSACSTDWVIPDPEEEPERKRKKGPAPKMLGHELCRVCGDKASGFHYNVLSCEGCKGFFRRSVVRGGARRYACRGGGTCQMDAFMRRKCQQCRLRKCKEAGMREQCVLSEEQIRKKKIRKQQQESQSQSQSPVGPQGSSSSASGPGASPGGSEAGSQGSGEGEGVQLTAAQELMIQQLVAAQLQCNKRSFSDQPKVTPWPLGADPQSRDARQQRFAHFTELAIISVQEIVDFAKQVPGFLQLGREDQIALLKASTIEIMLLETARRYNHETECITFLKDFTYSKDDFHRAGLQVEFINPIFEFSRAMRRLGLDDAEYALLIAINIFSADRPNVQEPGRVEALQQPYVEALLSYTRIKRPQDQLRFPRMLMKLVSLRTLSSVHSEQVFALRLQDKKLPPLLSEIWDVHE
Chain of Cellular tumor antigen p53 (Homo sapiens) (P04637 whole entry, looked up): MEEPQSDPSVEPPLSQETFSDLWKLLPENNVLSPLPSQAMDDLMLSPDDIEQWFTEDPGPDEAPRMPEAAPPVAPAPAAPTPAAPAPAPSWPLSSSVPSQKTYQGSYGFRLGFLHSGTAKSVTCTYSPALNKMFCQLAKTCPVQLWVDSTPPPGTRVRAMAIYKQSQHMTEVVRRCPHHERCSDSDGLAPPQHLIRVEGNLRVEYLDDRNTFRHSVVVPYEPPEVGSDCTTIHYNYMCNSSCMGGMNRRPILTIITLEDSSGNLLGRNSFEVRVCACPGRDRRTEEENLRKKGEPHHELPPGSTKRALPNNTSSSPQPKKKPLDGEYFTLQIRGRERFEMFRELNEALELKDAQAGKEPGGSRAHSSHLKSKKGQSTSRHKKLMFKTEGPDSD
Chain of Myc proto-oncogene protein (Homo sapiens) (P01106 whole entry, looked up): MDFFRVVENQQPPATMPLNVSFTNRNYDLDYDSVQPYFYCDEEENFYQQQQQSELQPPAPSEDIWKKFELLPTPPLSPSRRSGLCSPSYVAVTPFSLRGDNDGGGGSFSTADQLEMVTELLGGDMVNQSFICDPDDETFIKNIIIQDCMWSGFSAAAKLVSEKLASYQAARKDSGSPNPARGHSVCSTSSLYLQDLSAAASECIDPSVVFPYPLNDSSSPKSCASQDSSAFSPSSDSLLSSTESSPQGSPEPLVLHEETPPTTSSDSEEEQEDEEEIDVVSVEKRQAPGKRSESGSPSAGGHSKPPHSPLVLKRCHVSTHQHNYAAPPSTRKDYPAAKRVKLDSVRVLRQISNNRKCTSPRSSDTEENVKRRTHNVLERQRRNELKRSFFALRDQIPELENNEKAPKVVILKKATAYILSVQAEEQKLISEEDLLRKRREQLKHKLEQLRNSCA
Chain of Nuclear receptor subfamily 4 group A member 2 (Homo sapiens) (P43354 whole entry, looked up): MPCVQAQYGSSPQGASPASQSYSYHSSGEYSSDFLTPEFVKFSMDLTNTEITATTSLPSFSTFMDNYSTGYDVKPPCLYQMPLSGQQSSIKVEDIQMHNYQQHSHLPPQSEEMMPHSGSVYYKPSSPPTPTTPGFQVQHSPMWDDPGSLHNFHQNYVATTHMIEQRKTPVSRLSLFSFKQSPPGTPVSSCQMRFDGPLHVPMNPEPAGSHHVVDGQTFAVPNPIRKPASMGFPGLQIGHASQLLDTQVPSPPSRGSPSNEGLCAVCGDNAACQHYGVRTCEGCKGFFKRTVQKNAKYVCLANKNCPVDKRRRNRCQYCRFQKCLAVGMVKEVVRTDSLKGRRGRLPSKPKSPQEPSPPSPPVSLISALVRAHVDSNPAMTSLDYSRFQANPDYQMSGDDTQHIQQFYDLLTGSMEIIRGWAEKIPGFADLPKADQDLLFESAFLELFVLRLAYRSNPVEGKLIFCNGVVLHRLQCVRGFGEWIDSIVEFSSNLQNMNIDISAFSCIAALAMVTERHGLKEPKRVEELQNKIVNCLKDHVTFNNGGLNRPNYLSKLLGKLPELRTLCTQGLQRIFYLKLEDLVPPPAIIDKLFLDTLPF
Chain of Bile acid receptor (Homo sapiens) (Q96RI1 whole entry, looked up, the tested form may be a part): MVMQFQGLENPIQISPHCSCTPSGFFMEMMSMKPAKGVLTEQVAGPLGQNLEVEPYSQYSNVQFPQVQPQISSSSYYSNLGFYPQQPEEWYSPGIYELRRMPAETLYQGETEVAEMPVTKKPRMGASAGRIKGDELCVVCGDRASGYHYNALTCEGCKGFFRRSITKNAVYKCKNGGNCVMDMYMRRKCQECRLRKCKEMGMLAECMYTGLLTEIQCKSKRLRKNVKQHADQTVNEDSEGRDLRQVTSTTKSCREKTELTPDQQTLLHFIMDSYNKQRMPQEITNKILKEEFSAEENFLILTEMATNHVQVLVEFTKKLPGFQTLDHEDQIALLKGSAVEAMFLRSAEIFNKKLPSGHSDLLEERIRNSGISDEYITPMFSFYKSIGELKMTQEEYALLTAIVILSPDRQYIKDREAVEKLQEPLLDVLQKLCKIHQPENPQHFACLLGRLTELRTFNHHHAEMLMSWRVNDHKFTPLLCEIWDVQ

CCC(C)(O)CCC=C(C)C (centres undefined)
not listed: [12] | [13] | [14] | [15] | [16]
inactive: all other assays above

Nc1ccc(F)c([N+](=O)[O-])c1
not listed: [2] | [4] | [15] | [16]
inactive: all other assays above

CN(C)c1ccc(O)c2c1C[C@H]1C[C@H]3[C@H](N(C)C)C(=O)C(C(N)=O)=C(O)[C@@]3(O)C(=O)C1=C2O
inactive: [1] | [12] | [4] | [14] | [5] | [6] | [7] | [8] | [10]

S=C(S)NCCNC(=S)S
inactive: [1] | [2] | [3] | [14] | [5] | [6] | [7] | [10]

Nc1cccc(S(=O)(=O)c2cccc(N)c2)c1
not listed: [4] | [8] | [9] | [15] | [16]
inactive: all other assays above

O=Nc1ccc(Nc2ccccc2)cc1
active: [5] 56.3 µM | [6] 56.4 µM | [8] 12.1 µM | [9] 7.16 µM | [10] 33.4 µM | [11] 54.3 µM
not listed: [1] | [2] | [4]
inactive: all other assays above
